{"source": "PubChem BioAssay AID652233", "about": "(Johns Hopkins Ion Channel Center, 2013)", "note": "Screen size: about 2,300 compounds; fewer than 10 were called active.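 The calls were made as follows: active = yellow fluorescent protein signal ratio exceeding the buffer control mean by over 5 SD of those controls; inactive = the rest.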 These entries were drawn from the full list.", "data": [{"assay": "iodide YFP quench changes in parental YFP-HEK293, counter-screen for TMEM16A inhibitor project, cell-based (AID 652233);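 also: ratio is mean of duplicate wells from kinetic YFP trace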", "details": "ionomycin, at 10 µM", "values": [{"compound": "Cc1nc2ccccc2cc1OCc1ccc(F)cc1", "YFP ratio F(max-min)/F0": "-0.66 (inactive)"}, {"compound": "CCCCNC(=O)CSc1nc2n[nH]c(C)c2c(=N)n1-c1cccc(Cl)c1C", "YFP ratio F(max-min)/F0": "-0.786 (inactive)"}, {"compound": "c1ccc(-c2nnc(SCc3nc4ccccc4[nH]3)o2)cc1", "YFP ratio F(max-min)/F0": "-1.02 (inactive)"}, {"compound": "COc1ccc(OCC(=O)NCCc2ccc(S(N)(=O)=O)cc2)cc1", "YFP ratio F(max-min)/F0": "-0.874 (inactive)"}, {"compound": "COc1ccc(S(=O)(=O)NCCCCOc2ccc(Cl)cc2)cc1", "YFP ratio F(max-min)/F0": "-1.14 (inactive)"}, {"compound": "O=C(CNCCC1=CCCCC1)Nc1ccccc1N1CCCCCC1", "YFP ratio F(max-min)/F0": "-1.09 (inactive)"}, {"compound": "CN(c1cccc(NC(=O)c2ccc(CN3CCc4ccccc4C3)cc2)c1)S(C)(=O)=O", "YFP ratio F(max-min)/F0": "-0.916 (inactive)"}, {"compound": "Cc1ccc(-n2ncc3c(N4CCN(c5ccc(F)cc5)CC4)ncnc32)c(C)c1", "YFP ratio F(max-min)/F0": "-0.733 (inactive)"}, {"compound": "CCCCCc1ccc(-c2ccc(C(=O)O)cc2)nc1", "YFP ratio F(max-min)/F0": "-0.857 (inactive)"}, {"compound": "O=C(Nc1cccc(S(=O)(=O)Nc2ccc(Cl)cc2)c1)c1ccc2c(c1)OCCO2", "YFP ratio F(max-min)/F0": "-1.08 (inactive)"}, {"compound": "S=C(NCc1ccc(Cl)cc1)NC12CC3CC(CC(C3)C1)C2", "YFP ratio F(max-min)/F0": "-1.22 (inactive)"}, {"compound": "Cc1nc(C)c(-c2csc(NCCc3ccccc3)n2)s1", "YFP ratio F(max-min)/F0": "-0.901 (inactive)"}, {"compound": "Cc1cc(C)cc(NS(=O)(=O)c2ccc(Oc3ncc(C(F)(F)F)cc3Cl)cc2)c1", "YFP ratio F(max-min)/F0": "-0.961 (inactive)"}, {"compound": "N#Cc1nc(COc2ccc(-c3ccccc3)cc2)oc1NCc1cccnc1", "YFP ratio F(max-min)/F0": "-0.991 (inactive)"}, {"compound": "Cn1c(=O)n(C)c2cc(S(=O)(=O)N3CCCc4ccccc43)ccc21", "YFP ratio F(max-min)/F0": "-1.35 (inactive)"}, {"compound": "COc1ccc(CNc2nnnn2C)cc1", "YFP ratio F(max-min)/F0": "-0.894 (inactive)"}, {"compound": "O=C1c2ccccc2C(Nc2ccc3c(c2)OCCO3)N1Cc1ccco1", "note": "(centres undefined)", "YFP ratio F(max-min)/F0": "-0.965 (inactive)"}, {"compound": "O=C(COC(=O)CCc1c[nH]c(=O)[nH]1)Nc1ccccc1Cl", "YFP ratio F(max-min)/F0": "-0.772 (inactive)"}, {"compound": "N#CC1=C(SCc2ccccc2)NC(=O)C(C#N)C12CCCC2", "note": "(centres undefined)", "YFP ratio F(max-min)/F0": "-0.894 (inactive)"}, {"compound": "O=C(COc1ccccc1)NCc1ccc2c(c1)OCO2", "YFP ratio F(max-min)/F0": "-1.01 (inactive)"}, {"compound": "S=C(NCc1cccs1)Nc1ccc(Cl)cc1", "YFP ratio F(max-min)/F0": "-1.2 (inactive)"}, {"compound": "Cc1ccc(C)c(N2CCN(S(=O)(=O)c3ccc4c(c3)oc(=O)n4C)CC2)c1", "YFP ratio F(max-min)/F0": "-1.24 (inactive)"}, {"compound": "Cc1cc(C=O)c(C)n1-c1ccc(NC2CCCCC2)c([N+](=O)[O-])c1", "YFP ratio F(max-min)/F0": "-0.94 (inactive)"}, {"compound": "CC(=O)c1c(C)[nH]c(C(=O)COC(=O)c2cccc(S(=O)(=O)N(C)c3ccccc3)c2)c1C", "YFP ratio F(max-min)/F0": "-1.08 (inactive)"}, {"compound": "O=C(Nc1nc(-c2ccc3c(c2)OCO3)cs1)c1ccncc1", "YFP ratio F(max-min)/F0": "-0.891 (inactive)"}, {"compound": "CC(NC(=O)c1ccco1)C(=O)Nc1nc(-c2ccccn2)cs1", "note": "(centres undefined)", "YFP ratio F(max-min)/F0": "-1.13 (inactive)"}, {"compound": "Cc1ccc(N2C(=O)S/C(=C/c3cn(C)c4ccccc34)C2=O)cc1", "YFP ratio F(max-min)/F0": "-0.76 (inactive)"}, {"compound": "COc1ccc(CN(C)C(=O)CC(c2ccccc2)c2ccccc2)cc1", "YFP ratio F(max-min)/F0": "-1.04 (inactive)"}, {"compound": "CCOC(=O)N1CCN(C(=O)c2ccc3c(c2)N(Cc2ccc(C)cc2)CCS3)CC1", "YFP ratio F(max-min)/F0": "-1.18 (inactive)"}, {"compound": "Cc1noc(C)c1COC(=O)c1cc2ccccc2cc1O", "YFP ratio F(max-min)/F0": "-0.996 (inactive)"}, {"compound": "COc1ccc2[nH]cc(/C=C(/C#N)S(=O)(=O)c3ccccc3)c2c1", "YFP ratio F(max-min)/F0": "-1.14 (inactive)"}, {"compound": "O=C(N/N=C/c1cc(Cl)cc([N+](=O)[O-])c1O)C(O)(c1ccccc1)c1ccccc1", "YFP ratio F(max-min)/F0": "-0.984 (inactive)"}, {"compound": "Cc1ccc2c(c1)N(S(=O)(=O)c1cc(-c3cc(C)no3)ccc1C)CCO2", "YFP ratio F(max-min)/F0": "-0.714 (inactive)"}, {"compound": "COc1ccc(CCC(=O)c2ccc(OC)cc2)cc1", "YFP ratio F(max-min)/F0": "-1.35 (inactive)"}, {"compound": "Cc1ccc(-c2noc(CSc3nnnn3-c3ccccc3)n2)cc1", "YFP ratio F(max-min)/F0": "-0.963 (inactive)"}, {"compound": "CC(C)(C)C(=O)/C(C#N)=C/c1ccc(O)cc1", "YFP ratio F(max-min)/F0": "-1.08 (inactive)"}, {"compound": "COC(=O)c1ccc(COC(=O)c2c(C)nn(Cc3ccccc3Cl)c2Cl)o1", "YFP ratio F(max-min)/F0": "-1.29 (inactive)"}, {"compound": "CC1=NN(c2cccc(Cl)c2)C(=O)C12CC(C)=C(C)CS2", "note": "(centres undefined)", "YFP ratio F(max-min)/F0": "-1.3 (inactive)"}, {"compound": "CCOC(=O)c1cccc(NC(=O)CCn2nnc3ccccc32)c1", "YFP ratio F(max-min)/F0": "-1.02 (inactive)"}, {"compound": "C=C(C)Cn1c(C)cc(C)c(S(=O)(=O)c2ccccc2C)c1=O", "YFP ratio F(max-min)/F0": "-0.995 (inactive)"}, {"compound": "Cc1nc2c(C(=O)NCc3ccc4c(c3)OCO4)c[nH]n2c(=O)c1Cc1ccccc1F", "YFP ratio F(max-min)/F0": "-1.21 (inactive)"}, {"compound": "COC(=O)c1ccc(NC(=O)c2ccccc2NS(=O)(=O)c2ccccc2)cc1", "YFP ratio F(max-min)/F0": "-0.979 (inactive)"}, {"compound": "O=C(NC(=S)Nc1ccccc1C(=O)O)c1ccc(-c2ccc(Br)cc2)o1", "YFP ratio F(max-min)/F0": "-1.06 (inactive)"}, {"compound": "CN1c2ccc(C=O)c3c(C=O)ccc(c23)N(C)C1(C)C", "YFP ratio F(max-min)/F0": "-1 (inactive)"}, {"compound": "Cc1ccccc1-n1nnnc1SCCCC(=O)c1ccc(F)cc1", "YFP ratio F(max-min)/F0": "-1.2 (inactive)"}, {"compound": "Cc1ccc(F)cc1NC(=O)Cc1nn(C)c(=O)c2ccccc12", "YFP ratio F(max-min)/F0": "-1.06 (inactive)"}, {"compound": "CC(C)CNC(=S)NNC(=O)c1nn(C)cc1Cl", "YFP ratio F(max-min)/F0": "-0.979 (inactive)"}, {"compound": "Cc1ccc(-n2[nH]c(C)c(/C=N/N3C(=O)c4cccc5cccc(c45)C3=O)c2=O)cc1", "YFP ratio F(max-min)/F0": "-0.991 (inactive)"}, {"compound": "Cc1nc(SCC(=O)N2CCc3ccccc3C2)c2c(C)c(C)sc2n1", "YFP ratio F(max-min)/F0": "-1.07 (inactive)"}, {"compound": "CSc1nsc(NC(=O)Nc2ccccc2)n1", "YFP ratio F(max-min)/F0": "-0.839 (inactive)"}, {"compound": "CCOC(=O)N1CC=C2C(C#N)=C(N)C(C#N)(C#N)[C@H](c3cccs3)[C@H]2C1", "YFP ratio F(max-min)/F0": "-1.01 (inactive)"}, {"compound": "CCC(=O)Nc1ccc2nc(C)n(Cc3ccccc3Cl)c(=O)c2c1", "YFP ratio F(max-min)/F0": "-1.04 (inactive)"}, {"compound": "Cc1cccc(N=Nc2c(O)[nH]c3ccc(F)cc23)c1", "YFP ratio F(max-min)/F0": "-0.957 (inactive)"}, {"compound": "COc1cccc(CNS(=O)(=O)c2ccc3c(c2)CC(C)N3C(=O)C2CCC2)c1", "note": "(centres undefined)", "YFP ratio F(max-min)/F0": "-1.01 (inactive)"}, {"compound": "C=CCn1c(SCC(=O)Nc2nc3ccccc3s2)nnc1-c1ccccc1O", "YFP ratio F(max-min)/F0": "-1.05 (inactive)"}, {"compound": "Fc1ccc(CSc2nnc(-c3cc4c(s3)-c3ccccc3CC4)o2)cc1", "YFP ratio F(max-min)/F0": "-0.984 (inactive)"}, {"compound": "O=C(CSCc1ccc(Cl)cc1)N1CCN(Cc2ccc3c(c2)OCO3)CC1", "YFP ratio F(max-min)/F0": "-1.19 (inactive)"}, {"compound": "CSc1cccc(NC(=S)N(C(C)C)C(C)c2ccccn2)c1", "note": "(centres undefined)", "YFP ratio F(max-min)/F0": "-0.907 (inactive)"}, {"compound": "CCCCn1ccnc1C(=O)c1cccc(S(=O)(=O)N2c3ccccc3CC2C)c1", "note": "(centres undefined)", "YFP ratio F(max-min)/F0": "-1.39 (inactive)"}]}]}
